Assay results from PubChem BioAssay (Tox21).
Values joined by “and” are separate entries in the source; they are usually repeats but may differ in a detail not shown here. Equal entries are not always repeated. Records with an inconclusive call do not appear. More than one record can exist for a structure, and the calls need not agree. Active and inactive are the calls of the source. Unless noted, calls follow the shape of the dose curve; as a rule, active = well fitted curve in the direction sought with a large enough effect in the repeat runs; inconclusive = weak or mixed curves; inactive = no such curve, though single readings can be large; an effect the other way counts as inactive or inconclusive.

How the values were obtained:
[1] = qHTS assay to identify small molecule antagonists of the thyroid receptor (TR) signaling pathway (AID 743065); conditions: GH3.TRE-Luc, T3-stimulated luciferase inhibition, 23.5 h; series mostly up to 70.3 µM; also: nearly all actives have a fitted effect of over 55% in size; also: potency is read from the fitted curve at half-maximal effect
Summary of the method: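 GH3.TRE-Luc rat pituitary cells carrying two TR response elements driving luciferase were plated for 4 h, given compound plus 1 nM T3 (final), and incubated 23.5 h at 37 C. ONE-Glo luminescence measured reporter inhibition; CellTiter-Fluor fluorescence tracked cytotoxicity.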

[2] = test system: thyroid hormone receptor (rat, GH3 cells); test: qHTS assay to identify small molecule agonists of the thyroid receptor (TR) signaling pathway (AID 743066; calls by dose curve); conditions: GH3.TRE-Luc cells, TR agonist luciferase, 24 h; series mostly up to 83.9 µM
[3] = qHTS assay to identify small molecule antagonists of the estrogen receptor alpha (ER-alpha) signaling pathway - cell viability counter screen (AID 743074; calls by dose curve; also: nearly all actives have a fitted effect of over 45% in size); conditions: ERalpha-bla HEK293 viability, CellTiter-Glo luminescence, 18 h; series mostly up to 69.4 µM
[4] = target: Estrogen receptor (Homo sapiens) (UniProt P03372); test: qHTS assay to identify small molecule agonists of the estrogen receptor alpha (ER-alpha) signaling pathway (AID 743075; calls by dose curve); conditions: HEK293 ER-alpha-UAS-bla, beta-lactamase FRET ratio, 18 h; series mostly up to 70.1 µM
[5] = target: Estrogen receptor (Homo sapiens) (UniProt P03372); test: qHTS assay to identify small molecule agonists of the estrogen receptor alpha (ER-alpha) signaling pathway using the BG1 cell line (AID 743079); conditions: BG1Luc4E2 cells, ERE-luciferase agonist, 22 h; series mostly up to 70.3 µM; also: nearly all actives have a fitted effect of over 20% in size
[6] = qHTS assay to identify small molecule antagonists of the estrogen receptor alpha (ER-alpha) signaling pathway using the BG1 cell line (AID 743080; calls by dose curve;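 also: BG1 cells stimulated with 17beta-estradiol alongside compound; nearly all actives have a fitted effect of over 25% in size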; also: potency is read from the fitted curve at half-maximal effect); conditions: BG1Luc4E2 ERE-luciferase antagonist mode, luminescence; series mostly up to 70.3 µM
Summary of the method: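 Luciferase inhibition measured with ONE-Glo after 30 min at RT in BG1Luc4E2 cells given test compounds and 17beta-estradiol for 21.5 h at 37 C; CellTiter-Fluor viability read in the same wells beforehand.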

[7] = qHTS assay to identify small molecule antagonists of the estrogen receptor alpha (ER-alpha) signaling pathway using the BG1 cell line - cell viability counter screen (AID 743081); conditions: BG1Luc4E2 viability, CellTiter-Fluor, 22 h; series mostly up to 70.3 µM;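 also: compound given together with 17beta-estradiol as the ER stimulus; nearly all actives have a fitted effect of over 45% in size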
Aromatase (Homo sapiens) = Aromatase (Homo sapiens) (UniProt P11511); test: qHTS assay to identify aromatase inhibitors (AID 743083); conditions: MCF-7 aro ERE, testosterone-driven ERE luciferase, 24 h; series mostly up to 70.3 µM; also: nearly all actives have a fitted effect of over 55% in size
[8] = qHTS assay to identify aromatase inhibitors - cell viability counter screen (AID 743084); conditions: MCF-7 aro ERE viability, CellTiter-Fluor, 24 h; series mostly up to 70.3 µM;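 also: cells stimulated with testosterone during compound exposure; nearly all actives have a fitted effect of over 55% in size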; also: potency is read from the fitted curve at half-maximal effect
[9] = target: Aryl hydrocarbon receptor (Homo sapiens) (UniProt P35869); test: qHTS assay to identify small molecule that activate the aryl hydrocarbon receptor (AhR) signaling pathway (AID 743085); conditions: HepG2 AhR-luc (HG2L7.5c1), luciferase, 24 h; series mostly up to 70.3 µM;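 also: HG2L7.5c1 human HepG2 liver cells with stably integrated DRE-driven firefly reporter; nearly all actives have a fitted effect of over 15% in size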
Summary of the method: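 Steps: seed HepG2-AhR-luc cells; allow 5 h at 37C; pin-transfer test compound or vehicle; incubate 24 h at 37C; add viability dye (30 min, 37C) and read fluorescence; add luciferase substrate (30 min, RT) and read luminescence.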

[10] = qHTS assay to identify small molecule that activate the aryl hydrocarbon receptor (AhR) signaling pathway - cell viability counter screen (AID 743086); conditions: HepG2-AhR-luc viability, CellTiter-Fluor, 24 h; series mostly up to 70.3 µM; also: nearly all actives have a fitted effect of over 45% in size; also: potency is read from the fitted curve at half-maximal effect
Summary of the method: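 HepG2-AhR-luc (HG2L7.5c1) cells, 4000/well, were preincubated 5 h at 37C, exposed to compound in qHTS format for 24 hr at 37C, then given CellTiter-Fluor for 30 min; viability was read as fluorescence in the reporter wells.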

[11] = target: Peroxisome proliferator-activated receptor gamma (Homo sapiens) (UniProt P37231); test: qHTS assay to identify small molecule agonists of the peroxisome proliferator-activated receptor gamma (PPARg) signaling pathway (AID 743094; active = well fitted activation curve with a large enough effect in the signal ratio in the repeat runs, not every such curve was filed as active; the % refers to the signal ratio); conditions: HEK293H PPARg-UAS-bla, beta-lactamase FRET ratio, 17 h; series mostly up to 57 µM
Summary of the method: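 Cell-based bla reporter, HEK293H background, PPARg-driven UAS. Pre-incubation 5 h, 37C, 5% CO2. Compound 17 h, 37C. Substrate 1 h RT; fluorescence.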

[12] = target: Peroxisome proliferator-activated receptor gamma (Homo sapiens) (UniProt P37231); test: qHTS assay to identify small molecule antagonists of the peroxisome proliferator-activated receptor gamma (PPARg) signaling pathway (AID 743191; calls by dose curve; also: nearly all actives have a fitted effect of over 30% in size); conditions: HEK293H PPARg-UAS-bla, beta-lactamase ratio, antagonist, 17 h; series mostly up to 62.6 µM
Summary of the method: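 GeneBLAzer PPARg UAS-bla HEK293H cells carrying a UAS-driven beta-lactamase reporter were plated at 3000 cells/well, preincubated 5 h at 37C, then given compound for 17 h at 37C; LiveBLAzer B/G FRET substrate was read after 1 h at room temperature.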

[13] = qHTS assay to identify small molecule antagonists of the peroxisome proliferator-activated receptor gamma (PPARg) signaling pathway - cell viability counter screen (AID 743194); conditions: PPARg-bla HEK293H viability, CellTiter-Glo luminescence, 17 h, co-treated with 50 nM rosiglitazone; series mostly up to 62.6 µM; also: nearly all actives have a fitted effect of over 55% in size
Summary of the method: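 PPARg-UAS-bla HEK293H cells were plated, rested 5 h at 37 C, then treated with compounds plus rosiglitazone (50 nM final) for 17 h at 37 C; viability was then read by CellTiter-Glo luminescence after 30 min at room temperature.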

[14] = qHTS assay for small molecule agonists of the antioxidant response element (ARE) signaling pathway (AID 743202; active = well fitted activation curve with a large enough effect in the signal ratio in the repeat runs, not every such curve was filed as active; the % refers to the signal ratio); conditions: HepG2 ARE-bla reporter, beta-lactamase FRET, 16 h; series mostly up to 73.3 µM
Summary of the method: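 Steps: seed ARE-bla HepG2 cells (2,000/well); incubate 5 h at 37 C; add compounds by pin tool; incubate 16 h at 37 C; add FRET substrate; read fluorescence after 2 h at RT.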

[15] = qHTS assay for small molecule agonists of the antioxidant response element (ARE) signaling pathway - cell viability counter screen (AID 743203; calls by dose curve; also: nearly all actives have a fitted effect of over 55% in size); conditions: ARE-bla HepG2 viability, CellTiter-Glo luminescence, 16 h; series mostly up to 73.3 µM
Summary of the method: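 Measured in the same wells as the beta-lactamase ARE reporter, this read-out is CellTiter-Glo luminescence from HepG2 ARE-bla cells given compounds for 16 hrs.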

[16] = qHTS assay for small molecule activators of the heat shock response signaling pathway (AID 743210; active = well fitted activation curve with a large enough effect in the signal ratio in the repeat runs, with a control signal flat, not every such curve was filed as active; the % refers to the signal ratio;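 also: HeLa cells with beta-lactamase reporter driven by heat shock elements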); conditions: HeLa HSE-bla reporter, beta-lactamase ratio, 5 h; series mostly up to 62.6 µM
Summary of the method: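 Activation of heat shock element-controlled beta-lactamase expression is measured in HeLa cells by LiveBLAzer FRET fluorescence, with compound exposure lasting 5 h at 37 C and substrate loading 2.5 h at room temperature.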

[17] = qHTS assay to identify small molecule agonists of the peroxisome proliferator-activated receptor delta (PPARd) signaling pathway - cell viability counter screen (AID 743211); conditions: PPARd-bla HEK293H viability, CellTiter-Glo luminescence, 17 h; series mostly up to 62.6 µM; also: nearly all actives have a fitted effect of over 55% in size
Summary of the method: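 Viability of GeneBLAzer PPARd UAS-bla HEK293H cells was assessed after 17 h compound incubation at 37C, using CellTiter-Glo reagent added after the reporter read and luminescence recorded 30 min later.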

[18] = target: Estrogen receptor (Homo sapiens) (UniProt P03372); test: qHTS assay to identify small molecule antagonists of the estrogen receptor alpha (ER-alpha) signaling pathway (AID 743069; active = well fitted curve in the direction sought with a large enough effect in the signal ratio in the repeat runs, not every such curve was filed as active; the % refers to the signal ratio; also: potency is read from the fitted curve at half-maximal effect); conditions: HEK293 ER-alpha-UAS-bla, beta-lactamase ratio, antagonist mode; series mostly up to 69.4 µM
Summary of the method: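 Screening used a UAS-driven beta-lactamase reporter integrated into HEK293 cells expressing ER-alpha, stimulated with 17beta-estradiol alongside test compounds over 18 hr at 37C; signal came from LiveBLAzer B/G FRET fluorescence.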

[19] = qHTS assay for small molecule activators of the heat shock response signaling pathway - cell viability counter screen (AID 743209); conditions: HSE-bla HeLa viability, CellTiter-Glo luminescence, 5 h; series mostly up to 62.6 µM; also: nearly all actives have a fitted effect of over 50% in size
Summary of the method: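 Same-well multiplex: after 2.5 h room-temperature incubation with LiveBLAzer B/G substrate and fluorescence reading, CellTiter-Glo reagent was added to HSE-bla HeLa cells that had received compound for 5 h at 37 C; luminescence read after 30 min.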

Measured: Potency

Sequence of Aryl hydrocarbon receptor (Homo sapiens) (P35869 whole entry, looked up): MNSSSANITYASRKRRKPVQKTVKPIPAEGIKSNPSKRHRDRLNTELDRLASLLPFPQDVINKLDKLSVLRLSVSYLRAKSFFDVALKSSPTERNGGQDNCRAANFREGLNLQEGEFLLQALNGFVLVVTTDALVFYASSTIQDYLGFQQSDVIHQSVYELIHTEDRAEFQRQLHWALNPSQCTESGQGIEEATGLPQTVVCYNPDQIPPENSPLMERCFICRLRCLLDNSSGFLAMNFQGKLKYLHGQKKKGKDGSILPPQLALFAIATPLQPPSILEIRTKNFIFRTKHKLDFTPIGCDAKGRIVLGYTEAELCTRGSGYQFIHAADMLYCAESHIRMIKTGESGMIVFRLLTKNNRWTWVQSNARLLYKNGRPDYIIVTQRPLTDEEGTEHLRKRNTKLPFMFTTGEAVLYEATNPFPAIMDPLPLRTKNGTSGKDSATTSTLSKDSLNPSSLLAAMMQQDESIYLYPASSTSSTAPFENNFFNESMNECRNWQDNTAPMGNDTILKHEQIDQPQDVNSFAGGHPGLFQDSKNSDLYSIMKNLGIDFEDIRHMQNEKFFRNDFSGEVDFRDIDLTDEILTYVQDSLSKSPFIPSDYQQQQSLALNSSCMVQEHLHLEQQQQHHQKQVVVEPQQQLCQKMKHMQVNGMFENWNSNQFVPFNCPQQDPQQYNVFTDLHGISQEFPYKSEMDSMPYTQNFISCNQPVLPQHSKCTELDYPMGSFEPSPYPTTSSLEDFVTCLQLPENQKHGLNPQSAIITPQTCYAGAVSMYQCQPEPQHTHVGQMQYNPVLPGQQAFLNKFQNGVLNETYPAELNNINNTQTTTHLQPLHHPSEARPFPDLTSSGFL
Sequence of Aromatase (Homo sapiens) (P11511 whole entry, looked up): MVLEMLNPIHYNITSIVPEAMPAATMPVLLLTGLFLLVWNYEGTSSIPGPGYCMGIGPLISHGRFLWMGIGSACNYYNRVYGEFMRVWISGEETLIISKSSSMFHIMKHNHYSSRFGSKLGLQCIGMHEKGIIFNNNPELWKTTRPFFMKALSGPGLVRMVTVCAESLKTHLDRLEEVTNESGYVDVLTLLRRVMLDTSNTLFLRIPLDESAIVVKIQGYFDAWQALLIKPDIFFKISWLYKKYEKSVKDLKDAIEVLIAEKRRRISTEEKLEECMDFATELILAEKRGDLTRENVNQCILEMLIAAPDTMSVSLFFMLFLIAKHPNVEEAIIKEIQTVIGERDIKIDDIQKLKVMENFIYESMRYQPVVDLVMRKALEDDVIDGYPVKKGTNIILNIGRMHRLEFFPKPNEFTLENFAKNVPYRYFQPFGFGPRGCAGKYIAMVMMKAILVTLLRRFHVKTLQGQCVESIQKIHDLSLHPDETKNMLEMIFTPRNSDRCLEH
Sequence of Peroxisome proliferator-activated receptor gamma (Homo sapiens) (P37231 whole entry, looked up): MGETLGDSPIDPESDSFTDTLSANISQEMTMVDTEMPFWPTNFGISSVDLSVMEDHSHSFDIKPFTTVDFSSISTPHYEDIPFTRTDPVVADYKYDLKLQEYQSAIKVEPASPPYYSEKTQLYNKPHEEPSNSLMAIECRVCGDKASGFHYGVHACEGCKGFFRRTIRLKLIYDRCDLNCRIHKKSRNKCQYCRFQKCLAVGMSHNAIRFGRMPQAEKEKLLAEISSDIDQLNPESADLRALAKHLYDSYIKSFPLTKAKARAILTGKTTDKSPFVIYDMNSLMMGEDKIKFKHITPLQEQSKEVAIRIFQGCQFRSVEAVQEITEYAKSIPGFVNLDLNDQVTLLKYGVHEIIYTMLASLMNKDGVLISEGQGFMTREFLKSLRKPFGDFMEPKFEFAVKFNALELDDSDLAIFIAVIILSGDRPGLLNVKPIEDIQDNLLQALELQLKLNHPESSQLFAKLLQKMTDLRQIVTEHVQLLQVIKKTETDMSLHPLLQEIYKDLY
Sequence of Estrogen receptor (Homo sapiens) (P03372 whole entry, looked up): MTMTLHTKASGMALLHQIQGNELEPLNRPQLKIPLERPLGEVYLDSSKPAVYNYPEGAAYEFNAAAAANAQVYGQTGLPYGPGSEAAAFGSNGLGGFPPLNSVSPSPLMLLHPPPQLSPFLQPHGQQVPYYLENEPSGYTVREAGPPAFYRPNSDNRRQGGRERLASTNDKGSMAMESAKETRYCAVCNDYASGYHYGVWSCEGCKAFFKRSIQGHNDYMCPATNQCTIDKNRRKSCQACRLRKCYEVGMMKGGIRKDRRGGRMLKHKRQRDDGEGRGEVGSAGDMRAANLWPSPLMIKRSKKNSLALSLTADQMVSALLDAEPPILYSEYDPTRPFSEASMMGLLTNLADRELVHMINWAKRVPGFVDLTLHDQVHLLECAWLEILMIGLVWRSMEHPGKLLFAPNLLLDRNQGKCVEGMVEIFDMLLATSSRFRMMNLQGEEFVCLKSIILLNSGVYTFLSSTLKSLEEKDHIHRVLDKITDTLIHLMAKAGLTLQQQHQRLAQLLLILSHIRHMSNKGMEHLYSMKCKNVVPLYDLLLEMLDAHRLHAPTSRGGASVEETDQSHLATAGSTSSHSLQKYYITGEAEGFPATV

CC(=O)Oc1cccc(C)c1
not listed: [18] | [19]
inactive: all other assays above

Cc1ccc(C(=O)Nc2ccc(S(=O)(=O)O)c3cc(S(=O)(=O)O)cc(S(=O)(=O)O)c23)cc1NC(=O)c1cccc(NC(=O)Nc2cccc(C(=O)Nc3cc(C(=O)Nc4ccc(S(=O)(=O)O)c5cc(S(=O)(=O)O)cc(S(=O)(=O)O)c45)ccc3C)c2)c1
not listed: [3] | [13] | [19]
inactive: all other assays above

c1coc(CNc2ncnc3nc[nH]c23)c1
not listed: [5] | [12] | [14]
inactive: all other assays above

CC(C)c1ccc2ncccc2c1
not listed: [6] | [11] | [12] | [17] | [19]
inactive: all other assays above

CN(C)CCCN(C)CCCN(C)C
not listed: [5] | [15]
inactive: all other assays above

Nc1ccn([C@@H]2O[C@H](CO)[C@@H](O)C2(F)F)c(=O)n1
active: [1] 0.0422 µM | [18] 4.77 µM [inhibitor]
not listed: [3] | [6] | [11] | [12] | [14] | [19]
inactive: all other assays above

COCCOC[C@H](CC1(C(=O)NC2CCC(C(=O)O)CC2)CCCC1)C(=O)Oc1ccc2c(c1)CCC2 (stereo not given in full)
not listed: [6] | [8] | [9] | [14]
inactive: all other assays above

CC(C)(CCC(=O)O)C(=O)O
not listed: [6] | [12] | [14] | [19]
inactive: all other assays above

CC(C)(C)c1ccc(-c2ccc(C(C)(C)C)cc2)cc1
not listed: [6] | [9] | [12] | [16]
inactive: all other assays above

CCC(C)(CCCC(C)C)OC(C)=O (stereo not given)
not listed: [15] | [16] | [18]
inactive: all other assays above

CCNS(=O)(=O)c1ccc(C)cc1
not listed: [6] | [13] | [14]
inactive: all other assays above

CC(=O)O[C@@]12CO[C@@H]1C[C@H](O)[C@@]1(C)C(=O)[C@H](O)C3=C(C)[C@@H](OC(=O)[C@H](O)[C@@H](NC(=O)OC(C)(C)C)c4ccccc4)C[C@@](O)([C@@H](OC(=O)c4ccccc4)[C@H]21)C3(C)C
59.6 nM (active) and inactive: [6]
active: [1] 0.0298 µM | [8] 26.6 µM | [10] 33.5 µM and 26.6 µM
not listed: [3] | [14]
inactive: all other assays above

CCCCOCCOC(=O)COc1cc(Cl)c(Cl)cc1Cl
not listed: [6] | [9] | [11] | [12] | [15] | [19]
inactive: all other assays above

CC(=O)N[C@H]1[C@H]([C@H](O)[C@H](O)CO)OC(C(=O)O)=C[C@@H]1N=C(N)N
not listed: [3] | [12]
inactive: all other assays above

CC/C=C\CCOC(C)OCC (stereo not given)
not listed: [4] | [14] | [15]
inactive: all other assays above

COc1cc(C(=O)NCc2ccc(OCCN(C)C)cc2)cc(OC)c1OC
not listed: [3] | [6] | [14]
inactive: all other assays above
